Sampled rows, rich in hits. Any-hit rate of the full collection: about 11%.
HP1b chromo inh: HTS for Inhibitors of HP1-beta Chromodomain Interactions with Methylated Histone Tails; AlphaScreen HP1-beta / biotin-H3K9me3 peptide binding; AID 540317, 2011; actives 0.56% (n = 390,000); Potency, µM (titrated, usually from 114 µM), most hits filed as inhibitors; also: nearly all actives have a fitted effect of over 70% in size
Target sequence (P83916 whole entry, looked up): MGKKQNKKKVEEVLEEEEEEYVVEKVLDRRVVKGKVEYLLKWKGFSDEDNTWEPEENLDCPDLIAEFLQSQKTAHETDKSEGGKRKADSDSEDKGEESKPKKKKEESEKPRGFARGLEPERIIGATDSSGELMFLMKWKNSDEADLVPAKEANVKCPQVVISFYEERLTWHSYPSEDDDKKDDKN
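Compound inhibition of the preformed complex between 50 nM HP1-beta and 50 nM biotinylated H3K9me3 peptide was read by AlphaScreen. Buffer was PBS pH 7.4 with 0.01% Tween-20. Incubations ran 30 min at room temperature, with 10 ug/mL donor/acceptor beads.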
L3MBTL1 inh: qHTS Assay for the Inhibitors of L3MBTL1. AlphaScreen L3MBTL1–H3K9me1 peptide binding. Potency, µM (series often up to 57.1 µM), hits mostly inhibitors. AID 485360, 2010. actives 0.66% (n = 230,000). Lethal(3)malignant brain tumor-like protein 1 (Homo sapiens), Q9Y468; also: nearly all actives have a fitted effect of over 60% in size
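L3MBTL1 50 nM + b-AHA-H3(1-15)K9me1 75 nM, 30 min RT; compound added, 30 min RT; streptavidin donor/Ni-chelate acceptor beads 10 ug/mL each final, 30 min RT dark; AlphaScreen read.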
JMJD2A Tudor inh: qHTS Assay for Inhibitors of JMJD2A-Tudor Domain; AID 504339, 2011; AlphaScreen JMJD2A-Tudor / H3K4me3 peptide binding; actives 4.4% (n = 390,000); Lysine-specific demethylase 4A (Homo sapiens), O75164; Potency, µM (highest dose often 114 µM), usual class: inhibitors; also: nearly all actives have a fitted effect of over 50% in size
G9a block: qHTS Assay for Inhibitors of Histone Lysine Methyltransferase G9a | G9a H3K9 monomethylation, AlphaScreen, 2 h | Potency, µM (series often up to 102 µM), most hits filed as inhibitors | actives 8.8% (n = 350,000) | AID 504332, 2011; also: nearly all actives have a fitted effect of over 75% in size
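Enzyme 20 nM + cpd, 15 min RT; add b-H3K9 pep 500 nM / SAM 20 uM; 2 h RT; anti-H3K9me1 Ab 0.5 ug/mL + SA donor / anti-rabbit acceptor beads 20 ug/mL each, 10 min; AlphaScreen read.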
PI5P4K alpha inh: qHTS for Inhibitors of phosphatidylinositol 5-phosphate 4-kinase (PI5P4K); max response, %; PI5P4Kalpha enzyme, ADP-Glo luminescence, 60 min; stronger effect = lower value; Phosphatidylinositol 5-phosphate 4-kinase type-2 alpha (Homo sapiens), P48426; actives 1.2% (n = 330,000); active = max response of -50% or lower; inconclusive = between -30% and -50%; inactive = -30% or higher; also: value at the top dose of about 77 µM
Target sequence (P48426 whole entry, looked up): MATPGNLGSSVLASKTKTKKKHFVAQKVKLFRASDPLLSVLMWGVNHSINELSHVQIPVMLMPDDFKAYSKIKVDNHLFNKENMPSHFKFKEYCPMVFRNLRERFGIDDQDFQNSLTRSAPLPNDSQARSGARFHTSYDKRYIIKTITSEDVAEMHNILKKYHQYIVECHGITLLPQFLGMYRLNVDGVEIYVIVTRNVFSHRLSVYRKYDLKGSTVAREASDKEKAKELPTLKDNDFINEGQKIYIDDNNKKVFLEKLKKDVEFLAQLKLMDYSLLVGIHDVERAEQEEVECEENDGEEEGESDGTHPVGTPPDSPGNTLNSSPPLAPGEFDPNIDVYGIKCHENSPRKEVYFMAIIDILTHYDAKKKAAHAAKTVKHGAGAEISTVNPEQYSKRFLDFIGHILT
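Controls without substrate or without enzyme flank wells where PI5P4Kalpha converts substrate using 5 microM ATP (final). Incubation lasts 60 minutes at room temperature; ADP formed is read by ADP-Glo luminescence.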
BAZ2B block: qHTS Assay for Inhibitors of BAZ2B; Bromodomain adjacent to zinc finger domain protein 2B (Homo sapiens), Q9UIF8; AlphaScreen BAZ2B-H3K14Ac peptide displacement; Potency, µM (highest dose often 114 µM), actives largely listed as inhibitors; actives 4.4% (n = 360,000); also: nearly all actives have a fitted effect of over 60% in size
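Complex of BAZ2B and biotin-H3K14Ac (50 nM apiece) forms over 30 min at RT, then faces library compounds up to 110 uM for another 30 min; AlphaScreen beads added, 20 min dark incubation, luminescence read.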
Large screens that a line does not name were inactive. Unless noted, calls follow the shape of the dose curve; as a rule, active = well fitted inhibition curve with a large enough effect; inconclusive = small, poorly fitted or top-dose-only effect; inactive = no such curve, though single readings can be large or run the other way.

CCOC(=O)c1cc2c(=O)n3ccccc3nc2n(CC2CCCO2)c1=NC(=O)c1ccc(F)cc1 (stereo not given)	none (no result: L3MBTL1 inh, PI5P4K alpha inh)
CC1=C/C(=N\Nc2ccccc2[N+](=O)[O-])CC(C)(C)C1	HP1b chromo inh 7.1µM, L3MBTL1 inh 14µM, JMJD2A Tudor inh 7.9µM, G9a block 3.5µM, BAZ2B block 2.8µM
COc1ccc(C(=O)N2CCC3(CC2)CN(c2ccccc2)C3)cc1	none (no result: HP1b chromo inh, L3MBTL1 inh, JMJD2A Tudor inh, PI5P4K alpha inh, BAZ2B block)
CCOC(=O)c1cnc(-n2nc(C)cc2C)nc1NC	G9a block 44.7µM (no result: PI5P4K alpha inh)
O=C(CN1C(=O)CSc2ccc(S(=O)(=O)N3CCCCC3)cc21)NCc1ccc(F)cc1Cl	G9a block inconclusive (no result: L3MBTL1 inh, PI5P4K alpha inh)
CCn1c2c(c(=O)n3ncc(C(=O)Nc4ccc(Cl)cc4C)c13)CN(Cc1ccc(OC)cc1)CC2	none (no result: L3MBTL1 inh, PI5P4K alpha inh)
CCOc1cccc(C2C=C(c3ccc4c(c3)OCO4)NC(c3ccc(F)cc3)N2)c1O (stereo not given)	JMJD2A Tudor inh inconclusive (no result: L3MBTL1 inh, G9a block, PI5P4K alpha inh, BAZ2B block)
N#C/C(=C/c1cn(-c2ccccc2)nc1-c1cccc(S(=O)(=O)N2CCCC2)c1)C(=O)NCc1ccco1	L3MBTL1 inh inconclusive, G9a block 50µM, PI5P4K alpha inh inconclusive
CN1CCN(c2ccccc2NC(=O)c2ccc(N3CCOCC3)c([N+](=O)[O-])c2)CC1	HP1b chromo inh inconclusive, JMJD2A Tudor inh inconclusive, G9a block inconclusive (no result: L3MBTL1 inh)
COc1ccc(N2CCN(CC(O)COCc3ccccc3)CC2)cc1 (stereo not given)	JMJD2A Tudor inh inconclusive, G9a block 40µM, BAZ2B block 56µM
Cn1c(CN2CCOCC2)nc2cc(NC(=O)c3ccccc3[N+](=O)[O-])ccc21	none (no result: L3MBTL1 inh, PI5P4K alpha inh)
O=S(=O)(c1ccccc1)N1CCN(c2nc(-c3cccnc3)nc3ccccc23)CC1	BAZ2B block 50µM
COc1cccc(-c2cc(NC=O)c3ncc(-c4ccc(C(C)=O)cc4)n3c2)c1	PI5P4K alpha inh -67.6 (no result: HP1b chromo inh, L3MBTL1 inh, JMJD2A Tudor inh, G9a block, BAZ2B block)
CC(NCC(O)COCc1ccc(Cl)cc1)c1ccccc1 (stereo not given)	none (no result: L3MBTL1 inh)
Cc1ccc2occ(C3N[C@H](C(=O)O)CS3)c(=O)c2c1 (stereo not given in full)	HP1b chromo inh inconclusive, JMJD2A Tudor inh 7.9µM, G9a block 32µM, PI5P4K alpha inh inconclusive, BAZ2B block inconclusive
O=C(Nc1ccc(-c2csc(-c3ccccc3)n2)cc1)c1ccccc1Cl	none (no result: PI5P4K alpha inh)
COc1ccc(/C=N/Nc2cc(C)nc3c(C)cccc23)cc1	JMJD2A Tudor inh inconclusive, BAZ2B block inconclusive
O=C1CS(=O)(=O)C2(C(=O)N(Cc3ccccc3Cl)c3ccccc32)N1c1ccc(F)cc1 (stereo not given)	G9a block inconclusive (no result: L3MBTL1 inh, PI5P4K alpha inh)
C=C1C(=O)O[C@@H]2[C@H]3O[C@]3(C)CC/C=C(\C)CC[C@@H]12	G9a block 7.9µM (no result: L3MBTL1 inh, BAZ2B block)
CCOCC(=O)Nc1nnc(COc2ccc(Cl)cc2)s1	HP1b chromo inh inconclusive, JMJD2A Tudor inh inconclusive, G9a block 4µM, PI5P4K alpha inh inconclusive
CCOC(=O)c1cnc(SCC(=O)N2CCC(C(N)=O)CC2)nc1N	G9a block 50.1µM
O=C(O)/C=C/c1cn(-c2ccccc2)nc1-c1ccc(-c2ccc([N+](=O)[O-])cc2)o1	HP1b chromo inh inconclusive, JMJD2A Tudor inh 44.7µM, G9a block 50.1µM, PI5P4K alpha inh -60.5, BAZ2B block 50.1µM
COCCNC(=O)Cn1c(=O)n(CCCCCC(=O)NCc2ccccc2Cl)c(=O)c2sccc21	none (no result: L3MBTL1 inh, PI5P4K alpha inh)
COCCSc1ccccc1C(=O)Nc1ccc(Cl)cc1	JMJD2A Tudor inh inconclusive, G9a block 7.1µM, BAZ2B block inconclusive
CCN1c2ccccc2-c2nc(SCC(=O)Nc3cc(F)ccc3F)ncc2S1(=O)=O	none (no result: L3MBTL1 inh, PI5P4K alpha inh)

Screening results (PubChem BioAssay)
